Experimental data from PubChem BioAssay (NCATS).
Inconclusive results are not listed. The source made the active and inactive calls. Unless noted, calls come from the whole dose curve; as a rule, active = well fitted curve in the direction sought with a large enough effect; inconclusive = small, poorly fitted or top-dose-only effect, or another doubt; inactive = no such curve, though single readings can be large; an effect the other way counts as inactive or inconclusive.

Biological target: Thyrotropin receptor (Homo sapiens) (UniProt P16473)
Sequence (P16473 whole entry, looked up): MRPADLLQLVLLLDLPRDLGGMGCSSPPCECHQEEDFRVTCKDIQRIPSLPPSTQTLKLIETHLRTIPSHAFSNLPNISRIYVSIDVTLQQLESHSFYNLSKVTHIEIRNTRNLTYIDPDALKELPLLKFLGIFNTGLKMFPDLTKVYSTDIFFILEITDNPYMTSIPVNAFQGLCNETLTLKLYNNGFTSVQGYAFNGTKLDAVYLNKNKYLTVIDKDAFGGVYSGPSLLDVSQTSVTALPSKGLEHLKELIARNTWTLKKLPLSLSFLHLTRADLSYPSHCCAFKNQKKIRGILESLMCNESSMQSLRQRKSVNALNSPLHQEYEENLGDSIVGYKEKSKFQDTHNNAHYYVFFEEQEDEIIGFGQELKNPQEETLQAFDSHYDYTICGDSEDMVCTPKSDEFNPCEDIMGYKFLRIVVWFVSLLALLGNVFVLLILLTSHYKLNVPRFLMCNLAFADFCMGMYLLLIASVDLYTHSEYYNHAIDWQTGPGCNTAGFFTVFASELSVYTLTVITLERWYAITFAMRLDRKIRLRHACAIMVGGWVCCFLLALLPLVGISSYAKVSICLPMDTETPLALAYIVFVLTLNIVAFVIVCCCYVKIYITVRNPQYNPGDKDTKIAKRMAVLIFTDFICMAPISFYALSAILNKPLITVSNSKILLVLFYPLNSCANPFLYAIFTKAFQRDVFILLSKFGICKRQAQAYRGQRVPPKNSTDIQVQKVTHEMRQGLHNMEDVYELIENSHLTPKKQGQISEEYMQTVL
Experiment: qHTS Assay for Antagonists of the Thyroid Stimulating Hormone Receptor (AID 488980)
Conditions: TSHR-expressing cells, cAMP antagonist read-out; series mostly up to 57.5 µM; activity, negative = inhibition: at the top concentration
How it was run: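 Inhibition of cAMP raised by EC80 TSH (4 nM final) was read by HTRF, with lysate cAMP competing against cAMP-d2 for cryptate antibody after 30 min at room temperature. The cells were transfected HEK293 held in phosphodiesterase inhibitor RO 20-1724 at 70 uM.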
Note: 0% is about no effect.

| Structure (SMILES) | activity, negative = inhibition |
| --- | --- |
| CC(N)=NCc1cccc(CN)c1 | -1.36% (inactive) |
| O=C(O)c1cc(=O)c2ccc(Cl)cc2[nH]1 | -0.0219% (inactive) |
| NCCCCCCNS(=O)(=O)c1cccc2c(Cl)cccc12 | -1.26% (inactive) |
| CCCn1c(=O)c2[nH]c(-c3ccc(OCC(=O)Nc4ccc(C#N)cc4)cc3)nc2n(CCC)c1=O | -1.29% (inactive) |
| CN(C)CCCCSC(=N)N | -0.125% (inactive) |
| Cn1cnc2c(NC3CCCC3)ncnc21 | -0.344% (inactive) |
| NC(CCC(=O)NCS(=O)(=O)O)C(=O)O (configuration not stated) | -0.0078% (inactive) |
| O=C(OCCN1CCCCC1)c1c[nH]c2ccccc12 | -1.57% (inactive) |

Biological target: Thyrotropin-releasing hormone receptor (Homo sapiens) (UniProt P34981)
Sequence (P34981 whole entry, looked up): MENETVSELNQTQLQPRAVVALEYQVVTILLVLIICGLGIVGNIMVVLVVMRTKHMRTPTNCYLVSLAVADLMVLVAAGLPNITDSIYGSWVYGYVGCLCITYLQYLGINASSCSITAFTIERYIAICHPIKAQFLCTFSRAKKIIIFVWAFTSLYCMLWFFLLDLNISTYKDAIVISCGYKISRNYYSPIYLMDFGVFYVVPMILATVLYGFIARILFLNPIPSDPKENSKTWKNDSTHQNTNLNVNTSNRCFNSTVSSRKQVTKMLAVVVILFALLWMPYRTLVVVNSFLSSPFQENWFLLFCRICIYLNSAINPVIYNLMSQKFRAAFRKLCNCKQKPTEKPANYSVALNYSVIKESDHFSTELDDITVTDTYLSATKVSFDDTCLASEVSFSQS
Experiment: qHTS for Small Molecule Agonists and Allosteric Enhancers of Human TRH Receptor: Validation Screen for Agonists (AID 493127;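 active = calcium activation more than 3 SD above the typical response in the agonist read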;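 note: intracellular calcium rise by fluo-8 fluorescence before TRH EC20 addition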)
Conditions: TRH receptor agonist cell assay; at 2 µM; stronger effect = higher value
How it was run: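 Compound-evoked intracellular calcium release in fluo-8-loaded TRHR cells, read kinetically on FDSS (Ex 480/Em 530, 1 s/cycle) after 23 nL pintool transfer. Agonist phase preceded 10 nM TRH EC20 addition.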

| Structure (SMILES) | activation |
| --- | --- |
| CC(N)=NCc1cccc(CN)c1 | -0.25% (inactive) |
| O=C(O)c1cc(=O)c2ccc(Cl)cc2[nH]1 | 1.31% (inactive) |
| NCCCCCCNS(=O)(=O)c1cccc2c(Cl)cccc12 | 2.44% (inactive) |
| CCCn1c(=O)c2[nH]c(-c3ccc(OCC(=O)Nc4ccc(C#N)cc4)cc3)nc2n(CCC)c1=O | 0.938% (inactive) |
| CN(C)CCCCSC(=N)N | 1.19% (inactive) |
| Cn1cnc2c(NC3CCCC3)ncnc21 | 0.875% (inactive) |
| NC(CCC(=O)NCS(=O)(=O)O)C(=O)O (configuration not stated) | 1.56% (inactive) |
| O=C(OCCN1CCCCC1)c1c[nH]c2ccccc12 | 1.38% (inactive) |

Biological target: Galactokinase (Homo sapiens) (UniProt P51570)
Sequence (P51570 whole entry, looked up): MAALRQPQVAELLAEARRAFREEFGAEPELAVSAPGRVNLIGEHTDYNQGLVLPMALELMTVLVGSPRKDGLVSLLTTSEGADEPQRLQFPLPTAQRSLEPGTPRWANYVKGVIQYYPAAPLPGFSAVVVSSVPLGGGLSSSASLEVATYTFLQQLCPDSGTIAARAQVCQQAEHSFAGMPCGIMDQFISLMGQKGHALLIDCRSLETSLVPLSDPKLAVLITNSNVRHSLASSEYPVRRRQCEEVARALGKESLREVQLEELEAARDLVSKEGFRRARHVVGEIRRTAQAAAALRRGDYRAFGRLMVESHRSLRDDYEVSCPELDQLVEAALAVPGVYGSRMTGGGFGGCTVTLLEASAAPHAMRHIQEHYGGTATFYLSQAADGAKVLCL
Experiment: qHTS Validation Assay for Inhibitors of Human Galactokinase (GALK) (AID 493189)
Conditions: purified human GALK enzyme activity, qHTS 7-point titration; series mostly up to 57.5 µM; activity change, negative = inhibition: at the top concentration
How it was run: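 Inhibition was measured as remaining ATP, detected by luciferase luminescence after a 1 h room-temperature reaction. Final conditions: 5 nM GALK, 100 uM galactose, 35 uM ATP, pH 8.0 HEPES buffer.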

| Structure (SMILES) | activity change, negative = inhibition |
| --- | --- |
| CC(N)=NCc1cccc(CN)c1 | -1.72% (inactive) |
| O=C(O)c1cc(=O)c2ccc(Cl)cc2[nH]1 | 1.16% (inactive) |
| NCCCCCCNS(=O)(=O)c1cccc2c(Cl)cccc12 | -1.84% (inactive) |
| CCCn1c(=O)c2[nH]c(-c3ccc(OCC(=O)Nc4ccc(C#N)cc4)cc3)nc2n(CCC)c1=O | -4.74% (inactive) |
| CN(C)CCCCSC(=N)N | -2.15% (inactive) |
| Cn1cnc2c(NC3CCCC3)ncnc21 | 2.4% (inactive) |
| NC(CCC(=O)NCS(=O)(=O)O)C(=O)O (configuration not stated) | 2.31% (inactive) |
| O=C(OCCN1CCCCC1)c1c[nH]c2ccccc12 | 2.11% (inactive) |

System: not listed separately
Experiment: Validation screen for small molecules that induce DNA re-replication in SW480 colon adenocarcinoma cells (AID 504364)
Conditions: DNA re-replication phenotype (high-content imaging); series mostly up to 46.1 µM; activity (re-replication induction): at the top concentration
How it was run: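 Image-based DNA content read-out: Hoechst stain 40 min, total nuclear fluorescence intensity (ex 405 nm, em 500-530 nm) after 48 h compound exposure of 250 SW480 cells/well at 37 C, 5% CO2, versus DMSO vehicle.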

| Structure (SMILES) | activity (re-replication induction) |
| --- | --- |
| CC(N)=NCc1cccc(CN)c1 | -1.23% (inactive) |
| O=C(O)c1cc(=O)c2ccc(Cl)cc2[nH]1 | -2.33% (inactive) |
| NCCCCCCNS(=O)(=O)c1cccc2c(Cl)cccc12 | 3.53% (inactive) |
| CCCn1c(=O)c2[nH]c(-c3ccc(OCC(=O)Nc4ccc(C#N)cc4)cc3)nc2n(CCC)c1=O | 22.9% (inactive) |
| CN(C)CCCCSC(=N)N | -16.7% (inactive) |
| Cn1cnc2c(NC3CCCC3)ncnc21 | 2.55% (inactive) |
| NC(CCC(=O)NCS(=O)(=O)O)C(=O)O (configuration not stated) | -8.63% (inactive) |
| O=C(OCCN1CCCCC1)c1c[nH]c2ccccc12 | -0.0366% (inactive) |
